Compounds with a hit are over-represented: about 9.2% of the library has one in this group of screens.
NPC1 prom act = activates the NPC1 promoter; Huh7 NPC1 promoter luciferase reporter, 24 h; hit rate 2.4% among 320,000; Potency, µM (titrated, usually from 9.22 µM), most hits filed as activators; note: nearly all actives have a fitted effect of over 60% in size
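Stably transfected Huh7 (NPC1 promoter→luciferase), 1500 cells/well in Opti-MEM + 10% FBS, 2 h settle, then compound 24 h at 37 °C. Luminescence after 10 min with Amplite reagent.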
SMN2 splice up = SMN2 splice variant enhancement. Potency, µM (titrated, usually from 46.1 µM), usual class: activators. hit rate 2.8% among 210,000. HEK293 SMN2-luciferase splicing reporter, luminescence, 30-36 h; note: nearly all actives have a fitted effect of over 55% in size
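HEK293 cells carry an SMN2 […]–luciferase reporter in which exon 7 inclusion puts luciferase in frame. Cells were plated 10-12 h before compound addition, then incubated 30-36 h at 37C. ONE-Glo luminescence was read; sodium butyrate at 4.5 mM final served as control.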
Rab9 prom act = Rab9 promoter activation. hit rate 2.8% among 320,000. Huh7 Rab9 promoter-luciferase reporter, luminescence, 24 h. Potency, µM (doses to about 9.22 µM), actives largely listed as activators; note: nearly all actives have a fitted effect of over 60% in size
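Huh7 cells stably carrying a Rab9 promoter-luciferase reporter, 1500 cells per well in OP-MEM I with 10% FBS, treated with compound 24 hours at 37C. Luciferase activity read by luminescence after 10 minutes with Amplite reagent.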
ELG1 DNA repair = blocks ELG1-dependent DNA repair in HEK293T cells. hit rate 2.3% among 330,000. Potency, µM (top dose mostly 46.1 µM), hits mostly inhibitors. AID 504467. HEK293T ELG1-luciferase reporter, luminescence, 16 h; DNA damage induced by 5-fluorouridine; note: nearly all actives have a fitted effect of over 55% in size
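5-Fluorouridine DNA damage + compound/DMSO, 2,000 cells/well, 16 h, 37 °C/5% CO2. ONE-Glo, 30 min RT, luminescence. Readout = decrease in reporter signal.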
ELG1 genotoxic = inducers of genotoxicity in HEK293T ELG1-luciferase cells | HEK293T ELG1-luciferase reporter, luminescence, 16 h | Potency, µM (doses to about 46 µM), most hits filed as activators | hit rate 1.3% among 330,000 | AID 504466; note: nearly all actives have a fitted effect of over 60% in size
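DMSO vehicle served as control against compound-treated ELG1-luciferase HEK293T cells; exposure lasted 16 hr at 37 °C and 5% CO2, followed by ONE-Glo luminescence detection after 30 min.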
FLuc counter = firefly luciferase modulation, counter-screen for miR-21 project; purified FLuc, Km substrates, luminescence inhibition; Potency, µM (highest dose often 57.5 µM), actives largely listed as inhibitors; AID 588342; hit rate 6.9% among 360,000; note: nearly all actives have a fitted effect of over 55% in size
Target sequence (P08659 whole entry, looked up): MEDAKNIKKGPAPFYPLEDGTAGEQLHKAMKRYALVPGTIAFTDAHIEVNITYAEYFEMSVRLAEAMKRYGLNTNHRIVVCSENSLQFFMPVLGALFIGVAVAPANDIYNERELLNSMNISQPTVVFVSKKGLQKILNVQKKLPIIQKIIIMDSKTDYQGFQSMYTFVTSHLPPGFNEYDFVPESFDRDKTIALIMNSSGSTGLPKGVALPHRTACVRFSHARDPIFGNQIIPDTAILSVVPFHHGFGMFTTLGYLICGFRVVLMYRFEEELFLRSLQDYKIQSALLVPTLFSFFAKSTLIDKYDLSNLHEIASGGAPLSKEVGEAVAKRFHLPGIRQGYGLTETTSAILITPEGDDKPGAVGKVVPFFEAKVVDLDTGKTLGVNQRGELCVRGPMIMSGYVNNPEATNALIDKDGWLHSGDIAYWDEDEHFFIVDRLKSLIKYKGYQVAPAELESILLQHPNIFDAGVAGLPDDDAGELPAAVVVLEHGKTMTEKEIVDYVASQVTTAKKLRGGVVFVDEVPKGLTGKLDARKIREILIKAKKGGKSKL
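Purified P. pyralis luciferase, 10 nM final, with Km-level 10 uM D-luciferin and 10 uM ATP in 50 mM Tris acetate pH 7.5, 10 mM Mg acetate, 0.01% Tween-20, 0.05% BSA; 6-point qHTS titration about 60 µM downward; luminescence read.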
Numbers stand for hits; i = inactive; ? = inconclusive; nt = not tested or not shown; [ ] = remark or other dose. Calls come from the whole dose curve; as a rule, active = well fitted curve in the direction sought with a large enough effect; inconclusive = small, poorly fitted or top-dose-only effect, or another doubt; inactive = no such curve, though single readings can be large; an effect the other way counts as inactive or inconclusive.

SMILES | NPC1 prom act | SMN2 splice up | Rab9 prom act | ELG1 DNA repair | ELG1 genotoxic | FLuc counter
CN(C)C=NC(=O)c1cc(C(=O)c2ccc(C(C)(C)C)cc2)c[nH]1 | 1.1µM | 3.2µM | 1.1µM | ? | 2.9µM | 9.5µM
CCc1nnc(NC(=O)c2ccc(S(=O)(=O)N(CC(C)C)CC(C)C)cc2)o1 | i | i | i | ? | i | i
N/C(=N\OC(=O)CC1CCCCC1)c1ccncc1 | i | nt | i | ? | i | 19µM
Cc1nn2c(-c3ccncc3)ccnc2c1Cl | i | i | i | i | i | i
Cc1ccc2c(c1C)OC(=O)CC2(C)C | i | i | i | i | i | i
CC(C)c1onc(C(=O)N2CCN(Cc3ccccc3)CC2)c1[N+](=O)[O-] | i | i | i | i | i | i
NCc1cccc(CNc2ccc([N+](=O)[O-])cc2C(N)=O)c1 | ? | nt | 3.16µM | i | ? | i
CC1=C(C(=O)OCc2ccccc2)C(c2ccc(C3CCCCC3)cc2)NC(=O)N1CCCCCC(=O)O (stereo not drawn) | nt | i | nt | nt | nt | nt
C=CCSc1nc2c(cnn2-c2ccccc2)c(=O)n1N | 1.41µM | nt | 1.41µM | ? | ? | 8.49µM
O=C(N/N=C/c1ccc(O)c(O)c1O)/C(=C/c1ccc([N+](=O)[O-])cc1)NC(=O)c1ccccc1 | i | i | i | ? | i | 11µM
CC(=O)Oc1c(Cl)cc(Cl)cc1/C=C/c1ccc2ccccc2n1 | i | nt | ? | ? | i | i
Nc1ccc(-c2ncc(-c3ccccc3)o2)cc1 | i | nt | i | ? | ? | 1.5µM
O=C(Nc1ccc(N2CCOCC2)c(Cl)c1)c1ccc([N+](=O)[O-])o1 | i | ? | ? | i | ? | 12µM
CCn1c(SCC(=O)c2cc(C)n(C)c2C)nnc1-c1ccccc1 | i | i | i | i | i | ?
COc1cccc(C(=O)N2CCC(N3CCN(Cc4ccc(F)cc4)C(=O)C3=O)CC2)c1 | nt | nt | nt | nt | nt | i
O=C(N/N=C\c1ccc([N+](=O)[O-])o1)c1cncc(Br)c1 | i | nt | i | 16µM | i | i
Fc1ccc(-c2csc(Nc3ccccn3)n2)c(F)c1 | 1.6µM | nt | 2.8µM | ? | ? | 0.6µM
Cc1cc(/C=C\c2nc(O)c([N+](=O)[O-])c(=O)[nH]2)c(C)n1-c1ccccc1 | i | i | i | i | i | 10.7µM
COC(=O)Nc1nnc(-c2ccccc2Cl)s1 | ? | ? | i | ? | 23µM | 11µM
O=C(CSCc1cc(=O)c2cc(F)ccc2[nH]1)Nc1ccccc1Cl | nt | nt | nt | nt | nt | i
CCOc1ccc2nc(N3CCC(C(=O)Nc4c(C)cccc4C)CC3)sc2c1 | nt | i | nt | nt | nt | i
Cc1ccc(S(=O)(=O)N2CCOCC2)cc1NC(=O)CSc1ncccn1 | i | nt | i | i | i | i
CCn1cc(Br)c(C(=O)Nc2ccc(OC)cc2)n1 | ? | 14.1µM | i | ? | ? | 15.1µM
O=C(NCCOc1ccccc1Cl)c1cc(F)c(F)cc1Cl | 2.8µM | nt | 2.2µM | ? | ? | 5.4µM
O=C(NCc1ccncc1)C(=O)Nc1nc2ccccc2s1 | i | nt | i | i | i | 15.1µM
SMILES | NPC1 prom act | SMN2 splice up | Rab9 prom act | ELG1 DNA repair | ELG1 genotoxic | FLuc counter
Cc1ccc(N(C(=O)CNC(=O)c2ccco2)C(C(=O)NC2CCCCC2)c2cccnc2)cc1C (stereo not drawn) | i | nt | i | i | i | i
Cc1ncc(CN2CCC(N3CCC(C(=O)N4CCCC4)CC3)CC2)s1 | i | nt | i | i | i | i
Cc1cccc(N2CCN(C(=O)c3nn(C)c4c3CS(=O)(=O)c3ccccc3-4)CC2C)c1 (stereo not drawn) | i | nt | i | ? | i | i
Cc1ccc(C(=O)Nc2cc(-c3nc4cc(Cl)ccc4o3)ccc2C)c(C)c1 | nt | i | nt | nt | nt | i
CSc1ncc(Cl)c(C(=O)N(Cc2ccc(N(C)C)cc2)Cc2ccco2)n1 | nt | i | nt | nt | nt | i
COc1ccccc1-n1c(SCC(=O)NCC2CCCO2)nc2c([nH]c3ccccc32)c1=O (stereo not drawn) | i | nt | i | i | i | i
COc1ccc(NC(=O)c2sc(SCc3ccccc3)nc2N)cc1 | i | i | i | i | i | ?
Cc1onc(-c2ccc(Cl)cc2)c1-c1ccnc(SCC(=O)Nc2ccc(C(C)C)cc2)n1 | i | nt | i | ? | i | i
Cc1ccc(NC(=O)c2cc(N(C)C)ccc2[P+](=O)O)cc1 | i | i | i | ? | ? | 19µM
Cc1ccc(OCc2cc(C(=O)Nc3ccccc3)oc2C)cc1 | i | i | i | ? | ? | 19µM
Cc1ccc(NC(=O)Cn2nnc(C(=O)NCc3cccs3)c2N)cc1F | ? | nt | i | ? | i | i
COc1ccccc1NC(=O)c1csc2c1CCC(C)C2 (stereo not drawn) | ? | nt | i | i | i | ?
Cc1ccc(-c2nc(CS(=O)CC(=O)NCCCc3ccccc3)c(C)o2)cc1 (stereo not drawn) | i | nt | i | i | i | i
COCCCNC(=O)c1c[nH]c2ccc(S(=O)(=O)N3CCc4ccccc43)cc2c1=O | i | nt | i | 7.3µM | i | i
COc1ccc(C(=O)Nc2ccc3c4c(cccc24)CC3)cc1 | ? | i | ? | ? | i | 15µM
COc1cc(Cl)c(C)cc1NC(=O)CSc1ccc(NC(C)=O)cc1 | i | i | i | ? | i | i
CCOc1ccc(NC(=O)N(Cc2cn(CC)c3ccccc23)C2CCCCCC2)cc1 | nt | ? | nt | nt | nt | i
COc1ccc(-c2cc(C(=O)Nc3ccc(S(N)(=O)=O)cc3)c3ccccc3n2)cc1OC | i | nt | i | i | i | i
CCCS(=O)(=O)Nc1ccc(-c2ccc3nnc(C)n3n2)cc1 | i | i | i | ? | ? | i
Nc1ccc(C(=O)Nc2cccc3ncccc23)cc1 | i | nt | i | i | i | i
CCC(C)c1ccc(NC(=O)C2=CC=CN3CCS(=O)(=O)N=C23)cc1 (stereo not drawn) | i | nt | ? | ? | ? | 2.13µM
COc1ccc(CCNC(=O)Cn2nnc(-c3ccc(N(C)C)cc3)n2)cc1OC | i | i | i | i | i | 16.9µM
CC(C)CN1C(=O)c2ccc(NC(=O)c3cccs3)cc2C1=O | i | i | ? | ? | i | 9.5µM
Nc1c(C(=O)c2ccccc2)oc2ccc([N+](=O)[O-])cc12 | 3.5µM | nt | 3.5µM | ? | i | ?
CCN1CCc2c(sc(NC(=O)C3COc4ccccc4O3)c2C(N)=O)C1 (stereo not drawn) | ? | nt | ? | ? | 18.3µM | i
SMILES | NPC1 prom act | SMN2 splice up | Rab9 prom act | ELG1 DNA repair | ELG1 genotoxic | FLuc counter
O=C(Nc1ccc2c(c1)OCO2)Nc1ccccc1F | 0.45µM | nt | 0.5µM | ? | 0.92µM | 2.4µM
CC1=C(C(=O)OCc2ccc3c(c2)OCO3)C(c2ccccc2)NC(=O)N1 (stereo not drawn) | i | i | i | 2.1µM | i | i
CCN1CCC(N(Cc2ccc(F)cc2)C(=O)Nc2cccc(C(F)(F)F)c2)CC1 | nt | nt | nt | nt | nt | i
COC(=O)C1=NNC2(c3ccc(C)cc3)C(=O)N(c3ccc(C)cc3)C(=O)C12 (stereo not drawn) | i | nt | i | ? | i | i
O=C(CSc1ccc(Cl)cc1)Nc1cccc(-c2nc3ccccc3[nH]2)c1 | i | 2.8µM | ? | ? | i | i
CCc1ccc(/C=C2\SC(=S)N(CCCC(=O)Nc3ccc(C(=O)O)cc3)C2=O)cc1 | i | nt | i | ? | i | 4.8µM
COc1ccc2cc(CNc3ccc(OC)c(OC)c3)c(=O)n(CC(=O)Nc3ccc(C)cc3)c2c1 | nt | nt | nt | nt | nt | i
